Bioassay records as filed in PubChem.
aSyn UTR act: Activators via SNCA 5'UTR binding, MLPCN; activity score, % (tested at 7.5 µM), hits read low; actives 7.1% (n = 300,000); alpha-synuclein 5'UTR reporter, activators screen; AID 1814; in the data active means activity score below about -60%
Active calls of the source: *. The list is a sample of the results.

SMILES	aSyn UTR act
Cc1ccc2nc(N/C(=N/S(=O)(=O)c3ccc(F)cc3F)c3ccccc3)sc2c1	-108*
O=C(Nc1nnc(-c2ccccc2)o1)NC1CCCCC1	-80*
CCOC(=O)c1ccc(-c2cccc(C(F)(F)F)c2)nc1C	-122*
COc1ccc(NC(=O)c2cc3c(=O)n(C)c4ccccc4c3n2C)cc1Cl	-72*
Oc1c(C(Nc2cccc(C(F)(F)F)c2)c2ccncc2)ccc2cccnc12 (configuration not stated)	82
COC(=O)c1cccc(NC(=O)Nc2ccccc2OC)c1	-65*
O=C(Oc1cccc(NC(=O)c2ccco2)c1)c1cccc(S(=O)(=O)N2CCCC2)c1	-72*
Fc1ccc(N2CCN(C3=Nc4cccc5cccc3c45)CC2)cc1	-173*
CCOc1ccc2[nH]c(C(=O)N/N=C/c3ccccc3OC)cc2c1	-116*
COCCNC(=S)NC(=O)c1ccc(C(C)(C)C)cc1	-91*
Cc1sc2c(c1C)C(=O)NC(c1cccc(O)c1)N2 (configuration not stated)	-233*
Cc1ccc(COc2ccc(Br)cc2/C=N/O)cc1	-156*
O=C(NCCCc1ccccc1)c1ccccc1O	-140*
Clc1cc2nc3ccccn3c2cc1Cl	-115*
O=C(Nc1ccccc1)c1ccc(OC(=O)c2cc3ccccc3o2)cc1	-84*
COC(=O)CSc1nc2cc3c(cc2cc1C#N)OCO3	-201*
CC(C)c1ccc(C(=O)Nc2ccc(CN3CCOCC3)cc2)cc1	-68*
COc1ccc(CNc2ccc(Br)cc2)cc1	-112*
COc1ccc(/C=C(\C#N)C(=O)OCC(=O)Nc2ccc(-c3nc4ccc(C)cc4s3)cc2)cc1	-70*
O=C(Nc1ncc([N+](=O)[O-])s1)c1ccc2c(c1)OCO2	103
COc1ncnc2c1oc1ccccc12	-71*
Cc1cc(N2CCOCC2)ccc1/C=C1\SC(=O)N(C(C)C)C1=O	-115*
O=C(Nc1cccc(NC(=O)c2ccccc2Cl)c1)c1ccc([N+](=O)[O-])o1	86
CC(C)C[C@@H](CSc1ccccc1)N1CCN(CC(C)C)CCC1=O	-175*
COc1cccc(Nc2nc(-c3ccc4c(c3)OCCO4)cs2)c1	-227*
SMILES	aSyn UTR act
CC(C)Oc1ccc(C(=O)Nc2ccc(NC(=O)c3ccco3)c(Cl)c2)cc1	-106*
O=C(COc1ccccc1Cl)NC(=S)N1CCc2ccccc21	-87*
CCCCCCCn1c2c(c(=N)c3c1CCC3)CCCC2	83
O=C(Nc1ccccn1)c1csc2c1CCCC2	-163*
CCc1ccc(-c2cc(C(=O)N3N=C(C(F)F)CC3(O)C(F)F)c3ccccc3n2)cc1 (configuration not stated)	-68*
COc1cc(/C=C2\SC(N)=NC2=O)cc(OC)c1	-64*
Cc1cccc(-c2noc(-c3cc4ccccc4oc3=O)n2)c1	-158*
Cc1nc(NC(=O)c2oc3ccccc3c2C)sc1C(=O)N(C)C	-193*
CC(=O)c1cccc(NC(=S)NC(=O)c2ccc(C)cc2Cl)c1	-70*
CC(C)(C)C(=O)NC(=S)NCCc1ccccc1	-92*
Cc1cc(C)nc(/N=C(\N)Nc2ccc3c(c2)OCCO3)n1	-126*
O=C(NCC1CCCO1)c1cc(-c2ccc(F)cc2)no1 (configuration not stated)	-264*
N/C(=N\OC(=O)c1ccccc1Cl)c1ccncc1	-107*
c1ccc(-n2nnc3c(N4CCOCC4)ncnc32)cc1	75
O=C(NC(=S)Nc1cccc([N+](=O)[O-])c1)c1ccccc1	-170*
Cc1cccc(NC(=O)Nc2ccc(C)c(C)c2)n1	-120*
Cc1ccc(C(=O)O/N=C(\N)Cc2ccc([N+](=O)[O-])cc2)c(Cl)c1	-73*
O=S(=O)(c1ccc2c(c1)C(=NO)c1cc(S(=O)(=O)N3CCCCC3)ccc1-2)N1CCCCC1	96
CC1=CCC(C(=O)O)C(C(=O)Nc2ccc(-c3nc4ccc(C)cc4s3)cc2)C1 (configuration not stated)	-131*
CCOc1ccc(NC(=O)NC(=O)N(C)S(=O)(=O)c2ccc(C)cc2)cc1	-82*
CC(C)(C)c1ccc(C(=O)N2CCCC2)s1	-64*
O=c1cc2oc3cc(O)c(O)cc3c(-c3ccccc3[N+](=O)[O-])c-2cc1O	71
Nc1nc(CCOc2ccc(F)cc2)cs1	-112*
O=C(Nc1cccc(O)c1)c1cccc(S(=O)(=O)N2CCCCCC2)c1	-85*
CCc1cc(C(=O)Cc2nc3ccccc3[nH]2)c(O)cc1O	-183*
SMILES	aSyn UTR act
CCC(=O)Nc1ccc(Cl)c(NC(=S)NC(=O)c2cc3ccccc3o2)c1	-95*
Fc1cc(Br)ccc1NC(=S)NCCc1ccccc1	-119*
CCC(C(=O)Nc1ccc2c(c1)OCCO2)n1nnc2ccccc2c1=O (configuration not stated)	-133*
O=S(=O)(/C(=C/c1ccc(C(F)(F)F)cc1)c1nc2ccccc2[nH]1)c1ccccc1	-62*
COCc1cc(C)nc(Nc2ccc(C)c(C)c2)c1C#N	-71*
Clc1ccc(-c2ccc(/C=N/Nc3nncc(-c4ccccc4)n3)o2)cc1	-75*
O=C(/C=C/c1ccc(Cl)cc1Cl)Nc1ccncc1	-280*
CC(C)OC(=O)CSc1nc2cc3c(cc2cc1C#N)OCO3	-149*
CC(C)CN=CC1=C(O)c2ccccc2C1=O	-83*
CCc1ccc(NC(=O)c2ccc3nc(N)sc3c2)cc1	-131*
COc1ccc([C@@H](C)NC(=O)c2ccc3oc(C(C)C)nc3c2)cc1	-70*
Brc1ccc(-c2nnc(Cc3ccccc3)o2)cc1	-169*
CCOc1ccc(-c2cc(CCCC(=O)NCCc3ccccc3)no2)cc1	62
Cc1ccc(NC(=O)CSc2nc3ccccc3c3nc4ccccc4n23)cc1	110
CCOc1ccc(/C=N/N2C(C)CCCC2C)cc1 (configuration not stated)	-77*
COc1ccccc1NC(=O)Nc1ccc2c(c1)OCCO2	-131*
COc1ccc(-c2cc(C(=O)NCC3CCCO3)c3cc(C)ccc3n2)cc1 (configuration not stated)	-67*
COc1ccc(-c2csc(=Nc3ccccc3)n2CCO)cc1	-100*
O=[N+]([O-])c1cc(CN2CCN(c3ccccc3)CC2)c(O)c2ncccc12	82
C/C(N)=C(/C#N)C(=O)CSc1nnc(Nc2cccc(C)c2)s1	-180*
Oc1c(-c2cc(-c3ccco3)[nH]n2)ccc2ccccc12	-170*
CN(C(=O)C1CCC(=O)N(Cc2cccc(F)c2)C1)C1CCCCC1 (configuration not stated)	-126*
CC(/C=N/NC(=O)c1ccc(Cn2cc([N+](=O)[O-])cn2)o1)=C\c1ccccc1	-75*
COc1ccc(CCNC(=O)c2ccccc2)cc1	-64*
Cc1nn(-c2ccccc2)c(Cl)c1/C=N/NC(=O)c1ccnn1C	-108*
SMILES	aSyn UTR act
Cn1c(CNc2ccccc2)nc2ccccc21	-113*
O=C(Nc1ccc(NC(=O)c2ccco2)c(Cl)c1)c1ccccc1	-99*
CCn1c(=N)n(CC(=O)c2cccc([N+](=O)[O-])c2)c2ccccc21	-83*
Cc1ccc(-c2cc3c(nn2)-c2ccccc2C3=O)cc1	86
Cc1ccc(NC(=O)C(=O)c2c[nH]c3ccccc23)cc1	-169*
NC(=O)c1ccccc1NC(=O)/C=C/c1cccc(Cl)c1	-133*
Fc1ccc2c(Cl)c(-c3nnc(-c4cccs4)o3)sc2c1	-178*
Cc1cc(NC(=O)NC(=O)c2cccc(OC(F)(F)C(F)F)c2)n[nH]1	-119*
COc1ccc(Cc2nn3c(-c4ccccc4Br)nnc3s2)cc1	37
CCc1cc(CNC(=O)CCc2nnc(CCCc3ccccc3)o2)on1	-129*
